Measured values reported in PubChem BioAssay (EPA / NIEHS).
Activity calls are given as the source filed them. How the source made its calls: active means hit-call score of the fitted dose curve at least 0.9, where 1 is the maximum; inactive means score below 0.9.

Read-out: UDP glucuronosyltransferase (UGT1A6), UGT1A6 (gene 54578)
Experiment: LTEA_HepaRG_UGT1A6: Life Technologies and Expression Analysis (LTEA) Assay for UDP glucuronosyltransferase (UGT1A6) using HepaRG (AID 2283539)
Details: mRNA level, 48 h; actives raise or lower the signal
Procedure: LTEA_HepaRG is a cell based, multiplexed-readout assay that uses HepaRG, a human liver cell line, with measurements taken at 48 hours after chemical dosing on a 96-well plate.LTEA_HepaRG_UGT1A6 is one of 102 assay component(s) measured in the LTEA HepaRG cell culture assay. It is a marker of NR mediated metabolism.Data from the assay component LTEA_HepaRG_UGT1A6 was analyzed into 1 endpoint. This assay endpoint, LTEA_HepaRG_UGT1A6, was analyzed with bidirectional fitting relative to DMSO as the negative control and baseline of activity. Using a type of inducible reporter, measures of mRNA induction for gain or loss-of-signal activity can be used to understand regulation of transcription factor activity. To generalize the intended target to other relatable targets, this assay endpoint is annotated to the transferase intended target family, where the subfamily is glucuronosyltransferase.
A total of 1060 chemcials from the ToxCast library were tested in eight-point concentration-response experiments. Cell culture and cytotoxicity assays were conducted at Thermo Fisher Scientific's Custom Services facility (Madison, WI). A single lot of human HepaRG cells (Thermo Fisher Scientific, Frederick, MD) was used for the cell culture experiments. 96-well format collagen type I coated plates of human HepaRG cells were prepared using established methods. Briefly, cryopreserved HepaRG cells were thawed, plated at a density of approximately 100,000 cells/well in HepaRG Thaw, Plate, and General Purpose media (HPRG770, Thermo Fisher Scientific), and incubated for 48 hours. 0.5% DMSO was selected as vehicle control to balance the requisite need of DMSO in HepaRG cultures to maintain differentiation (for example, baseline metabolism, proportions of hepatocytes vs. cholangiocytes), while enabling further hepatic receptor pathway activation (for example, PXR and CAR) in response to chemical exposure. 48 hours after plating, the culture medium was replaced with HepaRG Serum-Free Incudtion Media. Cells were exposed to each test chemical in duplicate and maintained in CO2 incubators for another 48 hours. Chemical plates were thawed to room temperature and 200x concentrations of treatment groups were prepared. 8-point conentration-reponse curves were made with the highest exposure at 100 uM, followed by half-log dilutions, all in 0.5% DMSO. Each test plate contained variouse controls, induction positive controls (1mM phenobarbital), cytotoxicity positive controls ([…] aflatoxin B1), vehicle controls (0.5% DMSO), and total lysis controls (0.5% DMSO). Cell morphology images were taken using an Essen IncuCyte FLR automated microscope, with six 96-well plates imaged in about 24 minutes. Images were captured and exported and JPEG files. Spent culture media was transfered to black-well plates for the LDH assay, and remaining media was sorted at -80 C for later use. Cells were treated with RLT buffer and frozen until shipped for gene expression analysis. Total RNA was isolated from the cell suspension in 75 uL of Buffer RLT (Qiagen, Germantown, MD 20874) by Quintiles/Expression Analysis (Durham, NC) using a custom isolation procedure. Total RNA from each plate well was transferred to a preamplification plate. Fluidigm's 96.96 Dynamic ArrayTM (Fluidigm, Amsterdam, the Netherlands) technology was used for gene expression analyses by quantitative reverse transcription polymerase chain reaction (qRT-PCR, performed by Quintiles/Expression Analysis, Durham, NC)89. Standard TaqManTM Assays (Applied Biosystems/ThermoFisher Scientific, Foster City, CA) were used to assess the expression of 93 genes selected based on their selectivity and sensitivity to important hepatic receptors known to be modulated by environmental chemicals; importance in human hepatocyte functionality; and hepatotoxicity. […]

Row | Compound | outcome | AC50
1 | CCNc1nc(Cl)nc(NC(C)(C)C)n1 | inactive | 
2 | ClC1=C(Cl)C2(Cl)C3C(Cl)C(Cl)CC3C1(Cl)C2(Cl)Cl (stereo not given) | inactive | 
3 | O=[N+]([O-])c1ccc(Cl)c(Cl)c1 | inactive | 
4 | CCOS(=O)(=O)OCC | inactive | 
5 | O=C(O)C(Cl)Cl |  | 312 nM (active)
6 | Cc1cccc(N)c1 | inactive | 
7 | O=[N+]([O-])c1ccccc1 | inactive | 
8 | Nc1ccc2ccccc2c1 | inactive | 
9 | O=P(Oc1ccccc1)(Oc1ccccc1)Oc1ccccc1 | inactive | 
10 | CCCCN(CCCC)SN(C)C(=O)Oc1cccc2c1OC(C)(C)C2 | inactive | 
11 | CCOP(=S)(OCC)SCSCC | inactive | 
12 | ClC(Cl)(Cl)c1ccccc1 | inactive | 
13 | Nc1cc2c3c(c1)C(c1ccccc1)=N[C@@H](NC(=O)c1cccnc1)C(=O)N3CC2 | inactive | 
14 | Cc1ccc(O)cc1C | inactive | 
15 | CCOP(=S)(Oc1ccc([N+](=O)[O-])cc1)c1ccccc1 (stereo not given) | inactive | 
16 | CCCCc1ccccc1 | inactive | 
17 | CCCCCCCc1ccc(O)cc1 | inactive | 
18 | CCOC(=O)c1ccccc1C(=O)OCC | inactive | 
19 | O=C(O)C1C(C(=O)O)C2(Cl)C(Cl)=C(Cl)C1(Cl)C2(Cl)Cl (stereo not given) | inactive | 
20 | Cc1ccc([N+](=O)[O-])cc1C | inactive | 

Row | Compound | outcome | AC50
21 | Cc1ccc(N)cc1N | inactive | 
22 | COCCOCCO | inactive | 
23 | c1nc[nH]n1 | inactive | 
24 | c1ccc2c(c1)Nc1ccccc1S2 | inactive | 
25 | CC(Cl)(Cl)C(=O)O | inactive | 
26 | c1ccc(OP(Oc2ccccc2)Oc2ccccc2)cc1 | inactive | 
27 | CCC(C)(C)c1ccc(O)cc1 | inactive | 
28 | CC(C)(C)OOC(C)(C)C | inactive | 
29 | CCCN(CCC)c1c([N+](=O)[O-])cc(C(C)C)cc1[N+](=O)[O-] |  | 1170 nM (active)
30 | [N-]=[N+]=[N-] | inactive | 
31 | CCN(CC)c1ccccc1 | inactive | 
32 | CC(Cc1ccc(OCC(=O)O)cc1)NCC(O)c1csc(C(F)(F)F)n1 (stereo not given) | inactive | 
33 | c1cc2c3c(cccc3c1)CC2 | inactive | 
34 | O=P1(N(CCCl)CCCl)NCCCO1 (stereo not given) | inactive | 
35 | CSC(C)(C)C=NO | inactive | 
36 | ClC(Cl)c1ccccc1 | inactive | 
37 | CN(C)C(=O)Cl | inactive | 
38 | OCC1CO1 (stereo not given) | inactive | 
39 | Nc1ccc(Cl)cc1 | inactive | 
40 | CCCCN(CCCC)N=O | inactive | 
